These results are taken from ChEMBL document CHEMBL1961873, “Compounds: GSK PKIS; Assays: Nanosyn kinase panel” (2012).

This assay deals with Platelet-derived growth factor receptor alpha (Homo sapiens), P16234 [T674I]. To be noted: at 0.1 µM.
Chain of Platelet-derived growth factor receptor alpha (Homo sapiens), P16234 [T674I] (P16234 whole entry T674I): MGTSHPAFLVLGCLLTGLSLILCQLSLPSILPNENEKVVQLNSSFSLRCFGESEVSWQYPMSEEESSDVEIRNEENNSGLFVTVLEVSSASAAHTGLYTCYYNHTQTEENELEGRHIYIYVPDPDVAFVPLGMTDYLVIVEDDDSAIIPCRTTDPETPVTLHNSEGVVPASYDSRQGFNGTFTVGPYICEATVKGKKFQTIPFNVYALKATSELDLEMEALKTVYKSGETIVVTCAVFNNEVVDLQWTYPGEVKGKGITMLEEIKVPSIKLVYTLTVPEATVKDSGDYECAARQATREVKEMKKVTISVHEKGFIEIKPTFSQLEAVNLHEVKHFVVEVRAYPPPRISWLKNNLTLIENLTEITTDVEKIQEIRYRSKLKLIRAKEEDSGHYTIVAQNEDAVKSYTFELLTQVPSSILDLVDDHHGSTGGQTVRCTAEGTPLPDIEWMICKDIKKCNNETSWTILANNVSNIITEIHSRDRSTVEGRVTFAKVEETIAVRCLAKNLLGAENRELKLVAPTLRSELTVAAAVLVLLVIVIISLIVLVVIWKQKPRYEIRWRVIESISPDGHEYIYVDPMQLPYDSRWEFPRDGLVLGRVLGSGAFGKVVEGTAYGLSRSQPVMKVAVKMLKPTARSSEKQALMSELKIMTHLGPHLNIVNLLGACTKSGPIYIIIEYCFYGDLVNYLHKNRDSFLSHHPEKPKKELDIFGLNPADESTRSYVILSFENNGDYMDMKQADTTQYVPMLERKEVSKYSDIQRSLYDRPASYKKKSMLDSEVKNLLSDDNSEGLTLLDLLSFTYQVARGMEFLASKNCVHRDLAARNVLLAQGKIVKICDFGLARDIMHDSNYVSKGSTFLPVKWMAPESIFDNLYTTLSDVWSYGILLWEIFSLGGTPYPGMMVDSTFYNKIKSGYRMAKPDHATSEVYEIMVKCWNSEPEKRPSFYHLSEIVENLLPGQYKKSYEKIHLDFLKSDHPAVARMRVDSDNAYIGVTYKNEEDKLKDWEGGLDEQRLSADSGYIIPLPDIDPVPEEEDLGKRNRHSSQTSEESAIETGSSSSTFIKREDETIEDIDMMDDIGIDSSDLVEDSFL
What is called inhibition is how much of the control response was suppressed. The low end stands for little suppression, the high end for strong suppression. Take `O=C1NC(=O)C(c2cccc(Cl)c2)=C1Nc1ccc(Cl)c(C(=O)O)c1`: the inhibition stood at 6.92%.

In turn, `CCc1cccc(CC)c1/C=C/c1cncc(C(=O)NC)c1` gave an inhibition of 2.23%.

Consider `C/C(Nc1ccc(S(N)(=O)=O)cc1)=C1/C(=O)Nc2ccccc21`, for which the inhibition came to 34.4%. With `Cc1ccc(C(=O)NC2CCC2)cc1-c1ccc(C(=O)NCC2CC2)cc1` the figure was 3.43%; with `O=C(Nc1n[nH]c2cc(-c3ccccc3)ccc12)C1CC1`, 4.04%; with `NS(=O)(=O)c1ccc(N/N=C2\C(=O)Nc3ccc(-c4cnco4)cc32)cc1`, 1.96%.

`COc1cc(C)c(N(C)C(=O)CN(C)C)cc1Nc1nc(Nc2cccc(F)c2C(N)=O)c2cc[nH]c2n1` returned an inhibition of 1.14%. The result for `CN1CCN(CCCNc2nc3ccc(Oc4ccc(NC(=O)Nc5cc(C(F)(F)F)ccc5F)cc4)cc3[nH]2)CC1` reads 29.5%; that for `Fc1ccc(-c2ncn(C3CCNCC3)c2-c2ccnc(Oc3ccc(F)c(F)c3)n2)cc1`, 1.08%.

`Cc1ccc(C(=O)NC(C)C)cc1-c1ccc(C(=O)NCC2CC2)cc1` displayed an inhibition of 1.13%. The result for `N#Cc1ccc(Oc2nccc(-c3c(-c4ccc(F)cc4)ncn3C3CCNCC3)n2)cc1` reads 3.29%. As to `NC(=O)Cc1ccccc1Oc1nccc(-c2c(-c3ccc(F)cc3)ncn2C2CCNCC2)n1`, the inhibition amounted to 3.6%.

Compound `c1ccc(Oc2ccc(Nc3ncc(-c4ccccc4)o3)cc2)cc1` had an inhibition of 4.06%.

For the compound `Fc1ccc(-c2ncn(C3CCNCC3)c2-c2ccnc(Oc3ccc4c(c3)OCO4)n2)cc1`, the inhibition is 11.5%.

In the case of `COc1ccc(C2=C(N3CCc4ccccc43)C(=O)NC2=O)cc1`, the inhibition is 7.16%. With `C#Cc1cccc(Nc2ncnc3ccc(OCCCCNCCS(C)(=O)=O)cc23)c1` the figure was 8.07%.
